# ± gives the standard deviation.
# T1: HaloTag-ATRX ADD domain (163-292)
# T1 chain: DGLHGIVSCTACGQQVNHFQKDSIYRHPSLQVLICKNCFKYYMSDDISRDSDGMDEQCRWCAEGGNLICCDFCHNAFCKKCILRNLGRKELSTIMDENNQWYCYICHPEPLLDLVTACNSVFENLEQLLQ
# Columns and labels:
# Test in all cases: peptide microarray binding signal (635 nm), min-max normalized on array (fraction of array maximum); higher = stronger binding
# Details in all cases: peptide region: H3 1-13
# [1] = molecular target: T1, HaloTag-ATRX ADD domain (163-292)
# Description: (§1)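 Histone 13-mer peptides were synthesized as cellulose conjugates with a C-terminal 20-atom PEG linker and printed in triplicate on nitrocellulose. The sequence given is the unmodified backbone; PTMs (Kme1/2/3, Kac, Sph/Tph, Rme/Rme2a/Rme2s, Rcit) are listed in the label and the 'peptide modifications' condition. Slides were probed at 4 °C for 1 h with biotin-labelled (HQ)5-HaloTag reader fusions (ATRX-ADD, ING2-PHD) then streptavidin-Alexa647, or with rabbit histone antibodies then anti-rabbit Alexa647. The mean 635 nm signal of the triplicate spots was scaled 0-1 between the lowest and highest values on each array.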
# [2] = molecular target: HaloTag-ING2 PHD (mouse Ing2 200-280)
# Description: as §1
# [3] = molecular target: anti-H3K4me3 antibody ab8580
# Description: as §1
# [4] = molecular target: anti-H3K9me3 antibody ab8898
# Description: as §1
# [5] = peptide modifications: H3K4me1 H3T6ph, binder concentration: 1:2,000 dilution
# [6] = peptide modifications: H3K4me1 H3T6ph, binder concentration: 1:10,000 dilution
# [7] = peptide modifications: H3K4me1 H3K9me1, binder concentration: 1:2,000 dilution
# [8] = peptide modifications: H3K4me1 H3K9me1, binder concentration: 1:10,000 dilution
# [9] = peptide modifications: H3K4ac H3K9me3, binder concentration: 1:2,000 dilution
# [10] = peptide modifications: H3K4ac H3K9me3, binder concentration: 1:10,000 dilution
# [11] = peptide modifications: H3K4me1 H3K9me2, binder concentration: 1:2,000 dilution
# [12] = peptide modifications: H3K4me1 H3K9me2, binder concentration: 1:10,000 dilution
# [13] = peptide modifications: H3K4me2 H3K9me2, binder concentration: 1:2,000 dilution
# [14] = peptide modifications: H3K4me2 H3K9me2, binder concentration: 1:10,000 dilution
# [15] = peptide modifications: H3K4me2 H3K9me1, binder concentration: 1:2,000 dilution
# [16] = peptide modifications: H3K4me2 H3K9me1, binder concentration: 1:10,000 dilution
# [17] = peptide modifications: H3K4ac H3K9me2, binder concentration: 1:2,000 dilution
# [18] = peptide modifications: H3K4ac H3K9me2, binder concentration: 1:10,000 dilution
# [19] = peptide modifications: H3K4me3, binder concentration: 1:2,000 dilution
# [20] = peptide modifications: H3K4me3, binder concentration: 1:10,000 dilution
# [21] = peptide modifications: H3K4me2 H3K9me3, binder concentration: 1:2,000 dilution
# [22] = peptide modifications: H3K4me2 H3K9me3, binder concentration: 1:10,000 dilution
# [23] = peptide modifications: H3K4me1 H3K9me3, binder concentration: 1:2,000 dilution
# [24] = peptide modifications: H3K4me1 H3K9me3, binder concentration: 1:10,000 dilution
binder,measurement,setting,value
ARTKQTARKSTGG [H3 1-13 A R T Kme Q Tph A R K S T G G],peptide microarray binding signal,"[1]; peptide modifications: H3K4me1 H3T6ph, binder concentration: 50 nM",0.00661 ± 0.00014
same,peptide microarray binding signal,"[1]; peptide modifications: H3K4me1 H3T6ph, binder concentration: 500 nM",0.0257 ± 0.00052
same,peptide microarray binding signal,"[2]; peptide modifications: H3K4me1 H3T6ph, binder concentration: 10 nM",0.087 ± 0.04
same,peptide microarray binding signal,"[2]; peptide modifications: H3K4me1 H3T6ph, binder concentration: 100 nM",0.211 ± 0.02
same,peptide microarray binding signal,[3]; [5],0.00296 ± 0.00042
same,peptide microarray binding signal,[3]; [6],0.00194 ± 0.00011
same,peptide microarray binding signal,[4]; [5],0.00414 ± 0.00036
same,peptide microarray binding signal,[4]; [6],0.00259 ± 0.00028
ARTKQTARKSTGG [H3 1-13 A R T Kme Q T A R Kme S T G G],peptide microarray binding signal,"[1]; peptide modifications: H3K4me1 H3K9me1, binder concentration: 50 nM",0.00743 ± 0.00015
same,peptide microarray binding signal,"[1]; peptide modifications: H3K4me1 H3K9me1, binder concentration: 500 nM",0.0134 ± 0.00046
same,peptide microarray binding signal,"[2]; peptide modifications: H3K4me1 H3K9me1, binder concentration: 10 nM",0.105 ± 0.023
same,peptide microarray binding signal,"[2]; peptide modifications: H3K4me1 H3K9me1, binder concentration: 100 nM",0.145 ± 0.024
same,peptide microarray binding signal,[3]; [7],0.0452 ± 0.0073
same,peptide microarray binding signal,[3]; [8],0.0277 ± 0.0056
same,peptide microarray binding signal,[4]; [7],0.00387 ± 0.00011
same,peptide microarray binding signal,[4]; [8],0.00248 ± 0.00012
ARTKQTARKSTGG [H3 1-13 A R T Kac Q T A R Kme3 S T G G],peptide microarray binding signal,"[1]; peptide modifications: H3K4ac H3K9me3, binder concentration: 50 nM",0.0136 ± 0.004
same,peptide microarray binding signal,"[1]; peptide modifications: H3K4ac H3K9me3, binder concentration: 500 nM",0.0491 ± 0.024
same,peptide microarray binding signal,"[2]; peptide modifications: H3K4ac H3K9me3, binder concentration: 10 nM",0.0828 ± 0.015
same,peptide microarray binding signal,"[2]; peptide modifications: H3K4ac H3K9me3, binder concentration: 100 nM",0.0894 ± 0.0073
same,peptide microarray binding signal,[3]; [9],0.0339 ± 0.018
same,peptide microarray binding signal,[3]; [10],0.0225 ± 0.0063
same,peptide microarray binding signal,[4]; [9],0.0825 ± 0.052
same,peptide microarray binding signal,[4]; [10],0.0423 ± 0.027
ARTKQTARKSTGG [H3 1-13 A R T Kme Q T A R Kme2 S T G G],peptide microarray binding signal,"[1]; peptide modifications: H3K4me1 H3K9me2, binder concentration: 500 nM",0.0151 ± 0.00042
same,peptide microarray binding signal,"[2]; peptide modifications: H3K4me1 H3K9me2, binder concentration: 10 nM",0.155 ± 0.014
same,peptide microarray binding signal,"[2]; peptide modifications: H3K4me1 H3K9me2, binder concentration: 100 nM",0.182 ± 0.062
same,peptide microarray binding signal,[3]; [11],0.0488 ± 0.0073
same,peptide microarray binding signal,[3]; [12],0.0289 ± 0.0056
same,peptide microarray binding signal,[4]; [11],0.00408 ± 0.00035
same,peptide microarray binding signal,[4]; [12],0.00409 ± 0.00034
ARTKQTARKSTGG [H3 1-13 A R T Kme2 Q T A R Kme2 S T G G],peptide microarray binding signal,"[1]; peptide modifications: H3K4me2 H3K9me2, binder concentration: 50 nM",0.0279 ± 0.0029
same,peptide microarray binding signal,"[1]; peptide modifications: H3K4me2 H3K9me2, binder concentration: 500 nM",0.0628 ± 0.0034
same,peptide microarray binding signal,"[2]; peptide modifications: H3K4me2 H3K9me2, binder concentration: 10 nM",0.766 ± 0.063
same,peptide microarray binding signal,"[2]; peptide modifications: H3K4me2 H3K9me2, binder concentration: 100 nM",0.786 ± 0.077
same,peptide microarray binding signal,[3]; [13],0.408 ± 0.12
same,peptide microarray binding signal,[3]; [14],0.343 ± 0.15
same,peptide microarray binding signal,[4]; [13],0.0325 ± 0.0041
same,peptide microarray binding signal,[4]; [14],0.0104 ± 0.00076
ARTKQTARKSTGG [H3 1-13 A R T Kme2 Q T A R Kme S T G G],peptide microarray binding signal,"[1]; peptide modifications: H3K4me2 H3K9me1, binder concentration: 50 nM",0.0128 ± 0.00075
same,peptide microarray binding signal,"[1]; peptide modifications: H3K4me2 H3K9me1, binder concentration: 500 nM",0.0286 ± 0.0013
same,peptide microarray binding signal,"[2]; peptide modifications: H3K4me2 H3K9me1, binder concentration: 10 nM",0.656 ± 0.061
same,peptide microarray binding signal,"[2]; peptide modifications: H3K4me2 H3K9me1, binder concentration: 100 nM",0.43 ± 0.13
same,peptide microarray binding signal,[3]; [15],0.365 ± 0.067
same,peptide microarray binding signal,[3]; [16],0.152 ± 0.018
same,peptide microarray binding signal,[4]; [15],0.00797 ± 0.0012
same,peptide microarray binding signal,[4]; [16],0.00398 ± 0.00019
ARTKQTARKSTGG [H3 1-13 A R T Kac Q T A R Kme2 S T G G],peptide microarray binding signal,"[1]; peptide modifications: H3K4ac H3K9me2, binder concentration: 50 nM",0.00875 ± 0.0011
same,peptide microarray binding signal,"[1]; peptide modifications: H3K4ac H3K9me2, binder concentration: 500 nM",0.0157 ± 0.0031
same,peptide microarray binding signal,"[2]; peptide modifications: H3K4ac H3K9me2, binder concentration: 10 nM",0.0771 ± 0.0077
same,peptide microarray binding signal,"[2]; peptide modifications: H3K4ac H3K9me2, binder concentration: 100 nM",0.0944 ± 0.0071
same,peptide microarray binding signal,[3]; [17],0.00689 ± 0.0014
same,peptide microarray binding signal,[3]; [18],0.00702 ± 0.001
same,peptide microarray binding signal,[4]; [17],0.00331 ± 0.0003
same,peptide microarray binding signal,[4]; [18],0.00455 ± 0.00089
ARTKQTARKSTGG [H3 1-13 A R T Kme3 Q T A R K S T G G],peptide microarray binding signal,"[1]; peptide modifications: H3K4me3, binder concentration: 50 nM",0.00868 ± 0.00032
same,peptide microarray binding signal,"[1]; peptide modifications: H3K4me3, binder concentration: 500 nM",0.0201 ± 0.0038
same,peptide microarray binding signal,"[2]; peptide modifications: H3K4me3, binder concentration: 10 nM",0.383 ± 0.2
same,peptide microarray binding signal,"[2]; peptide modifications: H3K4me3, binder concentration: 100 nM",0.232 ± 0.072
same,peptide microarray binding signal,[3]; [19],0.596 ± 0.33
same,peptide microarray binding signal,[3]; [20],0.549 ± 0.54
same,peptide microarray binding signal,[4]; [19],0.0584 ± 0.025
same,peptide microarray binding signal,[4]; [20],0.0227 ± 0.011
ARTKQTARKSTGG [H3 1-13 A R T Kme2 Q T A R Kme3 S T G G],peptide microarray binding signal,"[1]; peptide modifications: H3K4me2 H3K9me3, binder concentration: 50 nM",0.133 ± 0.011
same,peptide microarray binding signal,"[1]; peptide modifications: H3K4me2 H3K9me3, binder concentration: 500 nM",0.21 ± 0.019
same,peptide microarray binding signal,"[2]; peptide modifications: H3K4me2 H3K9me3, binder concentration: 10 nM",1 ± 0.17
same,peptide microarray binding signal,"[2]; peptide modifications: H3K4me2 H3K9me3, binder concentration: 100 nM",1 ± 0.088
same,peptide microarray binding signal,[3]; [21],0.491 ± 0.058
same,peptide microarray binding signal,[3]; [22],0.325 ± 0.12
same,peptide microarray binding signal,[4]; [21],0.429 ± 0.054
same,peptide microarray binding signal,[4]; [22],0.369 ± 0.044
ARTKQTARKSTGG [H3 1-13 A R T Kme Q T A R Kme3 S T G G],peptide microarray binding signal,"[1]; peptide modifications: H3K4me1 H3K9me3, binder concentration: 50 nM",0.253 ± 0.034
same,peptide microarray binding signal,"[1]; peptide modifications: H3K4me1 H3K9me3, binder concentration: 500 nM",0.336 ± 0.03
same,peptide microarray binding signal,"[2]; peptide modifications: H3K4me1 H3K9me3, binder concentration: 10 nM",0.335 ± 0.065
same,peptide microarray binding signal,"[2]; peptide modifications: H3K4me1 H3K9me3, binder concentration: 100 nM",0.547 ± 0.039
same,peptide microarray binding signal,[3]; [23],0.243 ± 0.018
same,peptide microarray binding signal,[3]; [24],0.101 ± 0.049
same,peptide microarray binding signal,[4]; [23],0.4 ± 0.096
same,peptide microarray binding signal,[4]; [24],0.275 ± 0.034
